This is an account of results in PubChem BioAssay (NCATS).

Inconclusive results are not listed. Values without a mark were called inactive. The call rests on the fitted dose curve; in most records, active means well fitted activation curve with a large enough effect; inconclusive means small, poorly fitted or top-dose-only effect; inactive means flat fitted curve, though single readings scatter.

The nature of this experiment: Cellular Toxicity (caspase-3) Hek293 (AID 664).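 Further: cells exposed to compound for 16 h at 37 °C before readout.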 The settings on record: HEK293 caspase-3 activation, DMSO = 0%, 100 µM tamoxifen = 100%; series mostly up to 92.2 µM; caspase-3 activation: at the top concentration. The source says: NIH Chemical Genomics Center [NCGC]
NIH Molecular Libraries Screening Centers Network [MLSCN]
National Institutes of Environmental Health Sciences [NIEHS]
National Toxicology Program [NTP]
We have developed a 1536-well cell-based assay for quantitative high throughput screening (qHTS) against a number of cell lines to determine in vitro caspase 3/7 of small molecules. This particular assay uses the Hek 293 cell line which is derived from human embryonic kidney cells.
NCGC Assay Protocol Summary:
The Caspase-Glo 3/7 assay (Promega) is a homogeneous method to measure caspase-3 and caspase-7 activities in cultured cells. The quantitation of caspase 3/7 activity is based on the cleavage of a peptide-aminoluciferin substrate. After caspase cleaves the substrate the free aminoluciferin is liberated and serves as the substrate of luciferase, which generates the light. The luminescent signal is proportional to amount of caspase 3/7 activity present.
Using the Caspase-Glo 3/7 assay, the amount of caspase 3/7 activity was measured in the Hek 293 cell line with complete culture medium following compound treatment for 16 hours. The assay was performed in opaque white 1536-well plates. In the screen, tamoxifen and doxorubicin were used as positive controls. Library compounds were measured for their ability to cause the activation of caspase 3/7 in the cell line, as reflected by an increase in luminescence signal, in a concentration-dependent manner. Data were normalized to the controls for basal activity (DMSO only) and 100% stimulation (100 uM tamoxifen). AC50 values were determined from concentration-response data modeled with the standard Hill equation.
qHTS protocol for caspase 3/7 assay in Hek 293 cells
[Step] [Parameter] [Value] [Description]
2. Time; 5 hr; 37 °C incubation
4. Controls; 23 nL; Tamoxifen 0.23 uM to 100 uM & Doxorubicin 7.0 pM to 100 uM
5. Time; 16 hr; 37 °C incubation
6. Reagent; 5 uL; Caspase-Glo 3/7 reagent
7. Time; 20 min; Room Temperature
8. Detection; Luminescence; Viewlux plate reader
Keywords: caspase 3/7, apoptosis, Hek 293 cell line, luminescence, NTPHTS, NTPHTS_NCGC, NIEHS, EPA, DSSTox, MLSMR, MLSCN, NIH Roadmap, qHTS, NCGC
For `Oc1ccccc1Cl`, the “caspase-3 activation” value is -0.417%.
For the molecule `COC(=O)c1ccccc1C(=O)OC`, the “caspase-3 activation” value is 0.619%.
For the molecule `O=Cc1ccccc1`, the “caspase-3 activation” value is -0.171%.
Consider `CCOc1cc(C=O)ccc1O`, for which the “caspase-3 activation” value was 2.67%.
To `c1ccc(Nc2ccc3ccccc3c2)cc1` belongs 7.69%; to `c1ccc2c(c1)-c1cccc3cccc-2c13`, 1.9%.
Turning to `Cc1ccccc1O`, the “caspase-3 activation” value was -0.0983%.
For the molecule `Oc1c(Cl)c(Cl)c(Cl)c(Cl)c1Cl`, the “caspase-3 activation” value was -1.2%.
As to `CC(C)COC(=O)c1ccccc1C(=O)OCC(C)C`, the “caspase-3 activation” value is 1.06%.
As to `COC1=CC(=O)OC(CCc2ccc3c(c2)OCO3)C1` (stereo not drawn), the “caspase-3 activation” value is -1.85%.
As to `CC(C)(c1ccc(OCC2CO2)cc1)c1ccc(OCC2CO2)cc1` (stereo not drawn), the “caspase-3 activation” value is 27.7%.
Then `CCOC(=O)c1ccccc1N`, with -1.38%.
Take `CC(=O)/C=C/c1ccccc1`: the “caspase-3 activation” value was 0.0694%.
